According to PubChem BioAssay AID1981 (Southern Research Specialized Biocontainment Screening …, 2009):
The whole screen tested about 2,200 compounds, of which about 480 (22%) were called active. How the calls were made is not given here. A selection follows. Measured potencies and affinities stand elsewhere.

Experiment: S. Typhimurium GFP fluorescence modified counterscreen for PhoP regulon inhibitor project dose response (AID 1981)
Details: 4 h; series mostly up to 150 µM

Row | Compound | outcome
1 | CC1OC(Nc2cccc3ccccc23)C(O)C(O)C1O (stereo not given) | inactive
2 | O=C(Nc1ccc2snnc2c1)Nc1cccc2ccccc12 | inactive
3 | CC(C(=O)Nc1cc([N+](=O)[O-])ccc1Cl)N1CCN(c2ccccc2O)CC1 (stereo not given) | inactive
4 | CCCCNC(=O)Oc1cccc(N2CCCC2=O)c1 | inactive
5 | CCOC(=O)c1sc(NC(=O)Nc2ccc(Cl)cc2)cc1C | inactive
6 | Cc1ccnc2nc(C(=O)Nc3ccc4c(c3)OCO4)nn12 | inactive
7 | CC(C)c1ccc(NC(=O)Nc2cc3sccc3n2C)cc1 | inactive
8 | CCOC(=O)CN(C)Cc1c[nH]c2ccccc12 | inactive
9 | Cc1[nH][nH]c(=O)c1C(c1ccc(O)c([N+](=O)[O-])c1)c1c(C)[nH][nH]c1=O | inactive
10 | CCCc1[nH][nH]c(=O)c1C(c1ccc(Br)cc1)C(C#N)C#N (stereo not given) | inactive
11 | O=c1[nH][nH]c(-c2ccccc2O)c1C(C[N+](=O)[O-])c1cccc(Cl)c1 (stereo not given) | inactive
12 | CCCCCC(=O)Nc1ccc2ccccc2c1 | inactive
13 | O=C(CSc1nnc(-c2ccc(O)cc2)n1-c1ccccc1)CC(=O)Nc1ccccc1 | inactive
14 | O=C(O)CCc1nnc2n(Cc3ccc(F)cc3)c(=O)c3ccccc3n12 | inactive
15 | COc1cc(CNc2ccc(CNc3ncn[nH]3)cc2)ccc1OCC(=O)NC(C)(C)C | inactive
16 | O=S(=O)(NCc1ccccc1)c1cccc(S(=O)(=O)N2CCOCC2)c1 | inactive
17 | Cn1c(CC(=O)Nc2ccc(Cl)c(Cl)c2)nnc1SCC(=O)Nc1nccs1 | inactive
18 | O=C(COC(=O)c1n[nH]c2ccccc12)NC(=O)NC12CC3CC(CC(C3)C1)C2 | inactive
19 | Oc1ccc(C=Nc2cccc3ncccc23)c(O)c1 | inactive
20 | O=C(COc1ccccc1)NC(=S)Nc1ccc2c3c(cccc13)CC2 | inactive
21 | Cc1c(C)n(Cc2ccccc2)c2ncnc(NN)c12 | inactive
22 | O=C(NCCCN1CCCC1=O)c1ccc(Cl)c(NS(=O)(=O)c2ccc(F)cc2)c1 | inactive
23 | Cc1ccc(NC(=O)C(=O)NCCOc2ccccc2Cl)cc1 | inactive
24 | CN(CCC(=O)Nc1ccc(Br)cc1)Cc1ccccc1 | inactive
25 | COc1ccccc1CC(=O)N1CCN(c2ccccn2)CC1 | inactive
26 | COC(=O)c1ccc2nc(C(F)(F)F)[nH]c2c1 | inactive
27 | O=c1cc(-c2ccc([N+](=O)[O-])cc2)nc2cc(-c3ccc(Cl)cc3)[nH]n12 | inactive
28 | COC(=O)c1c(C(=O)OC)c(-c2cccc(C)c2)n2c1CS(=O)(=O)C2 | inactive
29 | O=C(NCc1ccc2c(c1)OCO2)c1ccc(-n2cnnn2)cc1 | inactive
30 | COC(=O)c1ccccc1NC(=O)CS(=O)(=O)Cc1nc(-c2ccc(C)cc2)oc1C | inactive
